In ChEMBL document CHEMBL3433997, “St. Jude Leishmania screening dataset” (2016):

Biological target: Solute carrier family 2, facilitated glucose transporter member 1 (Homo sapiens) (UniProt P11166)
Assay: ST_JUDE_LEISH: Cytotoxicity at 2uM final concentration against transgenic Leishmania Mexicana promastigotes LmGLUT1 that are glucose transport deficient and complemented with the human glucose transporter GLUT1. Activity is measured by DNA content using SYBR green in vitro
Type: functional

Chain of Solute carrier family 2, facilitated glucose transporter member 1 (Homo sapiens) (P11166 whole entry): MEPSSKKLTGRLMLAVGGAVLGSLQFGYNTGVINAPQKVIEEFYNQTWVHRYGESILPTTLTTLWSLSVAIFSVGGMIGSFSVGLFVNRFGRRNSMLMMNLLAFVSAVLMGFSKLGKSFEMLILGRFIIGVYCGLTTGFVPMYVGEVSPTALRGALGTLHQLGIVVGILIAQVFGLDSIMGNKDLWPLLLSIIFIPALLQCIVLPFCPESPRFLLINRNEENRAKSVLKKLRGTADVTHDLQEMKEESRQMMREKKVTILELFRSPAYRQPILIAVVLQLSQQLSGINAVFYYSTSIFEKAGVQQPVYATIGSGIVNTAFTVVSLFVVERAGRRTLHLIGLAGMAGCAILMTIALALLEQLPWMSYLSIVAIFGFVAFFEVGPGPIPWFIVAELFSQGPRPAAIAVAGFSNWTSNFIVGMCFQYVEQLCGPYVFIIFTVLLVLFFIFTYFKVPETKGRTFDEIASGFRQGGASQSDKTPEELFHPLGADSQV

| Compound | inhibition [%] |
| --- | --- |
| Cc1[nH]c(C)c(-c2ccc(-c3ccccc3F)nc2)c(=O)c1Cl | 1.2 |
| c1ccc(Oc2ccc(Nc3ccnc4cc(-c5csc(CNCCN6CCOCC6)n5)ccc34)cc2)cc1 | -1.32 |
| CCCc1cc(Cc2cnc(N)nc2N)cc(CCC)c1OCCCCC(=O)OCC | 6.48 |
| O=S(=O)(c1ccccc1)n1ccc2cc(Nc3ncnc4cc(C#C[C@H]5CCCN5)sc34)ccc21 | 2.91 |
| COc1ccccc1COc1c(C)nc(N)nc1N | -1.13 |
| Nc1ncnc2nc(-c3ccc(F)cc3)cc(-c3ccc(NC(=O)c4ccccc4)cc3)c12 | 4.74 |
| Cc1nc2ccc3nc(NC(=O)c4ccno4)sc3c2s1 | 1.74 |
| O=C(Nc1ccc(Cl)cc1)Nc1cccc(-c2cccc(-c3nc4cc(C(F)(F)F)ccc4[nH]3)c2)c1 | -0.58 |
| Cc1ccc(-c2nn3c(O)c4c(nc3c2C)CCCC4)cc1 | -0.48 |
| CCCCc1ccc(-c2nc(NC(=O)Nc3[nH]c(-c4ccccc4)nc3C(=O)OCC)c(C(=O)OCC)[nH]2)cc1 | 3.65 |
| CCOc1ccc(NC(=O)c2ccc(CN3CCCN(Cc4cccc(O)c4)CC3)cc2)cc1 | 3.91 |
| Clc1ccc(CNCC2CCN(CC3CCCCC3)CC2)cc1Cl | -1.58 |
| COc1ccccc1-c1cccc(-c2cccc(NC(=O)c3ccc([N+](=O)[O-])o3)c2)n1 | 11.2 |
| COc1cc2nc(N3CCC(CNC(=O)/C=C/c4ccccc4F)CC3)nc(N)c2cc1OC | 8.22 |
| CON=Cc1ccn(-c2ccc(O)c3c2C[C@H]2C[C@H]4[C@H](N(C)C)C(O)=C(C(N)=O)C(=O)[C@@]4(O)C(O)=C2C3=O)c1 | 5.15 |
| Nc1cccc(CNCc2ccc(-c3ccc(-c4nc5ccccc5[nH]4)s3)cc2)c1 | 2.71 |
| COc1cc(F)c2ncc(Cl)c(CCN3CCC(NCc4cc5c(cn4)OCCO5)CC3)c2c1 | 28.4 |
| O=C(NC1CCC(N2CCC(O)(c3ccc(F)cc3)CC2)CC1)c1cc2ccccc2[nH]1 (stereo not given) | 1.2 |
| Cc1ccc(C)c(NC(=O)CC2C(=O)N(c3ccccc3)C(=S)N2Cc2ccco2)c1 (stereo not given) | 4.9 |
| CN(C)C=Nc1ccc(OCCCCCCOc2ccc(N=CN(C)C)cc2)cc1 | 3.14 |

| Compound | inhibition [%] |
| --- | --- |
| O=C(Nc1ccccc1)N(Cc1cccc(-c2ccc(CNCCc3ccccc3)cc2)c1)C1CCN(Cc2ccccc2)CC1 | 0.46 |
| CCOC(=O)c1sc(C(C)Nc2ccccc2)nc1-c1ccccc1 (stereo not given) | 0.89 |
| CCOC(=O)c1cc(Cl)ccc1OCCCON1C(=N)N=C(N)NC1(C)C | 1.75 |
| CCCCCCn1c(Sc2ccc(C#N)c([N+](=O)[O-])c2)nnc1-c1cccc(Cl)c1 | 3.22 |
| CN1CCN(c2ccc(Nc3c4ccccc4nc4ccccc34)cc2)CC1 | 7.02 |
| O=C(CSc1nnc(O)n1Cc1ccccc1)Nc1ccccc1-c1ccccc1 | 5.26 |
| O=C(C1CC1)N1c2ccccc2CCc2ccccc21 | -0.93 |
| Cc1ccc(CNC(=O)[C@H](CC(C)C)Nc2cc(C)nc(NCC3CCCCC3)n2)cc1 | 11.2 |
| COc1ccc(OCC(O)CN(Cc2ccccc2OC)C(=O)Nc2ccc(Br)cc2)cc1 (stereo not given) | 6.41 |
| Cc1cccc(Nc2nc(C)cc(N3CCCN(CC4CCCCC4)CC3)n2)c1 | -2.84 |
| Cc1nc(-c2nc(N3CCOCC3)ncc2-c2ccsc2)sc1C | -1.47 |
| O=C(Nc1ccncc1)c1cc(C(=O)Nc2ccncc2)cc([N+](=O)[O-])c1 | -0.17 |
| COc1ccc(-c2nc(NC(=O)CSc3ccc([N+](=O)[O-])cc3)sc2C)cc1 | 0.33 |
| CC(C)(C)c1ccc(C(=O)N2CCC3(CC2)C(=O)N(CC(=O)NCC2CCCO2)CN3c2ccccc2)cc1 (stereo not given) | 0.44 |
| CN(C)CCCN1CCN(C(=O)c2cc3cc(-c4ccccc4)ccc3n2S(=O)(=O)c2ccccc2)CC1 | 60.9 |
| N#Cc1cccc(NC(=O)Nc2cccc(-c3cccc(-c4nc5cc(C(F)(F)F)ccc5[nH]4)c3)c2)c1 | 2.08 |
| O=[N+]([O-])c1cccc(Nc2nccc(-c3cnn4ncccc34)n2)c1 | 83 |
| Cc1cc(CNC(=O)[C@H](CC2CCCCC2)Nc2ccc(C#N)c3ccccc23)c(C(F)(F)F)o1 | 1.15 |
| Cc1cc(NC(=O)NCCN2CCC(NS(=O)(=O)c3ccccc3Cl)C2)c2ccccc2n1 (stereo not given) | -2.1 |
| O=C(Nc1ccccc1)N(Cc1cccc(-c2cccc(CNCCc3ccccc3)c2)c1)C1CCN(Cc2ccccc2)CC1 | 7.12 |
